Here are results for six compounds from PubChem BioAssay (NCI).

Molecules are shown by their SMILES. Values joined by “and” are separate entries in the source; they are usually repeats but may differ in a detail not shown here. Identical values can stand only once. The panel holds about 83,000 compounds, 20% with a hit somewhere; the sample as a whole holds those more often.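 96-well plates, one dose, 48 hours. Percent growth reported; active if below 10.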 Active and inactive are the calls of the source.

Assay in all cases: NCI-60 one-dose screen, 48 h (100 = growth as untreated, 0 = no growth, -100 = all killed)
What all share (conditions): 10 µM unless noted

In assay [1] the test system is HCT-15 colon.
The test system of assay [2] is HT29 colon.
The test system of assay [3] is SNB-75 CNS.
The subject of assay [4] is SNB-19 CNS.
In assay [5] the test system is U251 CNS.
The subject of assay [6] is PC-3 prostate.
Assay [7] deals with SK-MEL-5 melanoma.
Assay [8] concerns UACC-62 melanoma.
The subject of assay [9] is LOX IMVI melanoma.
The test system of assay [10] is SK-MEL-2 melanoma.
The test system of assay [11] is EKVX NSCLC.
In assay [12] the test system is SN12C renal.
The test system of assay [13] is UO-31 renal.
The subject of assay [14] is TK-10 renal.
The test system of assay [15] is ACHN renal.
For assay [16], the system named is CAKI-1 renal.
The test system of assay [17] is A498 renal.
Assay [18] has as its system CCRF-CEM leukemia.
For assay [19], the system named is MOLT-4 leukemia.
Assay [20] has as its system SK-MEL-28 melanoma.

With `CCN(CC)C(CC(=O)c1ccccc1)C(=O)c1ccccc1` (configuration not stated), the growth is 64.6% (inactive) in assay [1]; 95.1% (inactive) in [2]; 114% (inactive) in assay [3]; 98.4% (inactive) in assay [4]; 93.7% (inactive) in [5]; 101% (inactive) in [6]. Besides, the growth in assay [7] is 94.5% (inactive); in assay [8], 99.7% (inactive); in assay [9], 88.6% (inactive); in assay [10], 110% (inactive); in [11], 98.2% (inactive); in [12] it was 93.4% (inactive). The growth in [13] is 84.1% (inactive); in [14] it was 70.2% (inactive); in assay [15] it was 71.2% (inactive); in assay [16], 101% (inactive); in assay [17], 75.1% (inactive); in assay [18], 30.4% (inactive). In assay [19], the growth was 27.9% (inactive).

For the compound `O=c1[nH]c(=S)[nH]n1C(=S)n1[nH]c(=S)[nH]c1=O`, the growth was 112% (inactive) in [1]; 106% (inactive) in [2]; 92% (inactive) in [3]; 99.9% (inactive) in assay [4]; 83.3% (inactive) in [6]; 93% (inactive) in [7]. Also, the growth in assay [8] is 94.4% (inactive); in [9], 95.6% (inactive); in assay [20], 114% (inactive); in assay [10], 106% (inactive); in assay [11], 105% (inactive); in assay [12] it was 101% (inactive). For the same compound, the growth is 80.5% (inactive) in assay [13]; 106% (inactive) in assay [14]; 99.3% (inactive) in assay [15]; 94.8% (inactive) in assay [16]; 109% (inactive) in [17]; 93.6% (inactive) in assay [18]. Moreover, in assay [19], the growth is 112% (inactive).

As to `Cc1ccc2cccc([N+](=O)[O-])c2n1`, the growth in assay [1] was 105% (inactive) and 96.9% (inactive); in assay [2] it was 99% (inactive) and 96% (inactive); in [3] it was 106% (inactive) and 79.5% (inactive); in assay [4], 109% (inactive) and 99% (inactive); in [6] it was 99.7% (inactive) and 102% (inactive); in [7] it was 99.1% (inactive) and 105% (inactive). Further, the growth in [8] is 102% (inactive); in assay [9], 100% (inactive) and 94.8% (inactive); in assay [20], 109% (inactive) and 111% (inactive); in assay [10], 104% (inactive) and 111% (inactive); in assay [11], 114% (inactive); in assay [12] it was 98.8% (inactive) and 100% (inactive). Moreover, the growth is 88.3% (inactive) and 73.6% (inactive) in [13]; 109% (inactive) and 111% (inactive) in [14]; 105% (inactive) and 96.9% (inactive) in [15]; 96.5% (inactive) and 95.6% (inactive) in [16]; 117% (inactive) and 109% (inactive) in assay [17]; 108% (inactive) and 95.3% (inactive) in assay [18]. In addition, the growth in [19] was 88.5% (inactive) and 89.3% (inactive).

For `CC1(CO)CCCC1NCCNC1CCCC1(C)CO` (configuration not stated), the growth in assay [1] is 96.8% (inactive) and 99% (inactive); in assay [2], 91.3% (inactive) and 103% (inactive); in assay [3], 84.7% (inactive) and 97.9% (inactive); in assay [4] it was 102% (inactive) and 103% (inactive); in assay [5], 106% (inactive); in assay [6] it was 90.9% (inactive) and 95% (inactive). Further, the growth in assay [7] was 99.7% (inactive) and 101% (inactive); in assay [8] it was 99% (inactive) and 102% (inactive); in assay [9], 98.8% (inactive); in [10], 89.9% (inactive) and 110% (inactive); in assay [11] it was 101% (inactive); in assay [12], 98% (inactive) and 103% (inactive). Further, the growth in [13] is 105% (inactive) and 86% (inactive); in [14], 108% (inactive); in assay [15], 105% (inactive) and 100% (inactive); in [16], 99.5% (inactive) and 92.3% (inactive); in assay [17] it was 102% (inactive) and 111% (inactive); in assay [18], 99.6% (inactive). In addition, in assay [19], the growth is 115% (inactive) and 104% (inactive).

Consider `Nc1nc(-c2ccccn2)cc(-c2cc(-c3ccccn3)nc(N)n2)n1`, for which the growth in assay [1] was 97% (inactive); in assay [2], 120% (inactive); in assay [3], 143% (inactive); in assay [4] it was 101% (inactive); in assay [5] it was 109% (inactive); in [6], 99.3% (inactive). For the same compound, the growth in assay [7] was 105% (inactive); in assay [8], 102% (inactive); in assay [9] it was 96.5% (inactive); in [10] it was 112% (inactive); in assay [11] it was 102% (inactive); in [12], 108% (inactive). The growth in [13] was 91.1% (inactive); in assay [14], 107% (inactive); in assay [16] it was 96.7% (inactive); in assay [17], 156% (inactive); in [18] it was 101% (inactive); in [19] it was 106% (inactive).

`Clc1ccc(/C=C/c2ccc3ccccc3n2)cc1`: the growth in assay [1] was 26.6% (inactive) and 96.4% (inactive) and 81.7% (inactive); in [2] it was 2.32% (active) and 79.3% (inactive) and 71.1% (inactive); in assay [3], -21.1% (active) and 98.7% (inactive) and 88.1% (inactive); in assay [4] it was 42.2% (inactive) and 96.2% (inactive) and 98.8% (inactive); in assay [5], 16.3% (inactive) and 95.6% (inactive) and 87.1% (inactive); in assay [6], 31.3% (inactive) and 271% (inactive) and 92% (inactive). In addition, the growth in [7] was 24.4% (inactive) and 88.9% (inactive) and 81.9% (inactive); in [8], 43.1% (inactive) and 78.5% (inactive) and 75.8% (inactive); in assay [9] it was 18.3% (inactive) and 83% (inactive) and 82.5% (inactive); in assay [10] it was 10.7% (inactive) and 89.2% (inactive); in assay [11], 57.6% (inactive) and 58.7% (inactive) and 66.2% (inactive); in assay [12], 43.8% (inactive) and 97.7% (inactive) and 85.7% (inactive). For the same compound, the growth in assay [13] is 69.7% (inactive) and 68.4% (inactive) and 58.1% (inactive); in assay [14], 15.3% (inactive) and 132% (inactive) and 86.7% (inactive); in assay [16] it was 47.7% (inactive) and 68% (inactive) and 84.7% (inactive); in [17], 61% (inactive) and 135% (inactive) and 114% (inactive); in assay [18] it was 8.05% (active) and 97.1% (inactive) and 89.3% (inactive); in [19] it was 30.9% (inactive) and 41.9% (inactive) and 76% (inactive).
